Key:
Assay in all cases: DAPPL (digital affinity profiling via proximity ligation, sequencing); 10 mM Tris-HCl pH 7.5, 50 mM NaCl, 1 mM DTT, 4% glycerol, room temperature, 30 min; GST-TFs on glutathione beads, 16-mer random dsDNA library, 0.1% formaldehyde crosslink after washing; high values mean tight binding
[1] = molecular target: T1, FEV (Homo sapiens, UniProt Q99581 1-238); conditions: protein: recombinant; tags: N-terminal GST; dsDNA, one strand shown
T1 sequence: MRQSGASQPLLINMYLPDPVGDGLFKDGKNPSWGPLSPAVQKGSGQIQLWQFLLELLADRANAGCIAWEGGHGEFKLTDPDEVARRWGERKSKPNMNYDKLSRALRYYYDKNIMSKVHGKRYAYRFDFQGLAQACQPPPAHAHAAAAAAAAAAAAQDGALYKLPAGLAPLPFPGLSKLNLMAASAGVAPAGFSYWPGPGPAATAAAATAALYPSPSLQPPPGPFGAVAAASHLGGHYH
Procedure, shortened: (§1)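 A tag-only sample was pooled with DNA-barcoded human transcription factors that had been expressed in yeast as GST fusions and captured on glutathione beads. The pools were incubated for 30 min at room temperature with 200 nmole of a random double-stranded 16-mer DNA library in Tris/NaCl/DTT/glycerol buffer, then washed, crosslinked with 0.1% formaldehyde, proximity-ligated (BsaI/T4 ligase, 1 h, 37 °C), PCR-amplified and sequenced on an Illumina NextSeq500. Binding signal is each hexamer's read frequency for a factor divided by its frequency for the tag-only sample.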

[2] = molecular target: ETV5 (Homo sapiens, UniProt P41161 1-510); conditions: protein: recombinant; tags: N-terminal GST; dsDNA, one strand shown
Procedure, shortened: as §1

[3] = molecular target: HSF1 (Homo sapiens, UniProt Q00613 1-529); conditions: protein: recombinant; tags: N-terminal GST; chain copies: 3; dsDNA, one strand shown
Procedure, shortened: as §1

[4] = molecular target: T2, SPIC (Homo sapiens, UniProt Q8N5J4 1-248); conditions: protein: recombinant; tags: N-terminal GST; dsDNA, one strand shown
T2 sequence: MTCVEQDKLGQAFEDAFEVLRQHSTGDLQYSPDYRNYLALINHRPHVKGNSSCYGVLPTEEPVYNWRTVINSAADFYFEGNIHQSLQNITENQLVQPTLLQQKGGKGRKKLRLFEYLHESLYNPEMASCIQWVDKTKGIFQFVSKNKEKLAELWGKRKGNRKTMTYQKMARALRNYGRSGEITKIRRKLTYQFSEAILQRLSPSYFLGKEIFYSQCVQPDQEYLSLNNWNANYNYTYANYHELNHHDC
Procedure, shortened: as §1

[5] = molecular target: ELF4 (Homo sapiens, UniProt Q99607 1-663); conditions: protein: recombinant; tags: N-terminal GST; dsDNA, one strand shown
Procedure, shortened: as §1

[6] = molecular target: T3, ELK4 (Homo sapiens, UniProt P28324-2 1-405); conditions: protein: recombinant; tags: N-terminal GST; dsDNA, one strand shown
T3 sequence: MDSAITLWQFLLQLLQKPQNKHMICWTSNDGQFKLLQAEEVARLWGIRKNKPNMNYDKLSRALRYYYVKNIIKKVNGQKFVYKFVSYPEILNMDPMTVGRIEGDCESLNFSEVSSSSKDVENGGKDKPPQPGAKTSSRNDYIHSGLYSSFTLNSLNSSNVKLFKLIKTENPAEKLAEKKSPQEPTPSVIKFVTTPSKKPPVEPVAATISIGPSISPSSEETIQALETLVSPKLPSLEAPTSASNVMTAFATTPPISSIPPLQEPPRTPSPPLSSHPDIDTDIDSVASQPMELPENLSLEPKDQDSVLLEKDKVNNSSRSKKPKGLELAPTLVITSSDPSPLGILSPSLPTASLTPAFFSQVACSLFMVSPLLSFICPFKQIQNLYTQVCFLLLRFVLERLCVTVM
Procedure, shortened: as §1

[7] = molecular target: T4, ETV2 (Homo sapiens, UniProt O00321 1-342); conditions: protein: recombinant; tags: N-terminal GST; dsDNA, one strand shown
T4 sequence: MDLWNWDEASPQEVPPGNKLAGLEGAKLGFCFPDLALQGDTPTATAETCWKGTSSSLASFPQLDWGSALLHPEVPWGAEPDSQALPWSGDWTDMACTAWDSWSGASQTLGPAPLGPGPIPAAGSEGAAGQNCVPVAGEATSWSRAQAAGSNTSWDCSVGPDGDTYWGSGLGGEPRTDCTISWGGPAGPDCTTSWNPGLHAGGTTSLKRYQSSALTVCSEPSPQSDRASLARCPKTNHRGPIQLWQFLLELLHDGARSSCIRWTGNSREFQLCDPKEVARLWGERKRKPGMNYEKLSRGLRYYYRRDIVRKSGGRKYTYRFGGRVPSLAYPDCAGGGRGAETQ
Procedure, shortened: as §1

[8] = molecular target: T5, ELF3 (Homo sapiens, UniProt P78545 1-371); conditions: protein: recombinant; tags: N-terminal GST; dsDNA, one strand shown
T5 sequence: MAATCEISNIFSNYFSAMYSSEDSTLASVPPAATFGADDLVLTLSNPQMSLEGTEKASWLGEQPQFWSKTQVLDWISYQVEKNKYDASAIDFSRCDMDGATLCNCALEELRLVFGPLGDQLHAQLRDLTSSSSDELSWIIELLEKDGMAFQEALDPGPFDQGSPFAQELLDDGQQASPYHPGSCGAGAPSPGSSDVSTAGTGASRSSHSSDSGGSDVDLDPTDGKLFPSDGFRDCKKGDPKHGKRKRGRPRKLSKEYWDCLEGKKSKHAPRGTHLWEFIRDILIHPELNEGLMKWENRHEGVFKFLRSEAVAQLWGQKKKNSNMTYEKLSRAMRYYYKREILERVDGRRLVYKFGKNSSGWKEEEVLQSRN
Procedure, shortened: as §1

[9] = molecular target: CRX (Homo sapiens, UniProt O43186 1-299); conditions: protein: recombinant; tags: N-terminal GST; dsDNA, one strand shown
Procedure, shortened: as §1

[10] = molecular target: ETV1 (Homo sapiens, UniProt P50549 1-477); conditions: protein: recombinant; tags: N-terminal GST; dsDNA, one strand shown
Procedure, shortened: as §1

[11] = molecular target: T6, ERF (Homo sapiens, UniProt P50548 1-548); conditions: protein: recombinant; tags: N-terminal GST; dsDNA, one strand shown
T6 sequence: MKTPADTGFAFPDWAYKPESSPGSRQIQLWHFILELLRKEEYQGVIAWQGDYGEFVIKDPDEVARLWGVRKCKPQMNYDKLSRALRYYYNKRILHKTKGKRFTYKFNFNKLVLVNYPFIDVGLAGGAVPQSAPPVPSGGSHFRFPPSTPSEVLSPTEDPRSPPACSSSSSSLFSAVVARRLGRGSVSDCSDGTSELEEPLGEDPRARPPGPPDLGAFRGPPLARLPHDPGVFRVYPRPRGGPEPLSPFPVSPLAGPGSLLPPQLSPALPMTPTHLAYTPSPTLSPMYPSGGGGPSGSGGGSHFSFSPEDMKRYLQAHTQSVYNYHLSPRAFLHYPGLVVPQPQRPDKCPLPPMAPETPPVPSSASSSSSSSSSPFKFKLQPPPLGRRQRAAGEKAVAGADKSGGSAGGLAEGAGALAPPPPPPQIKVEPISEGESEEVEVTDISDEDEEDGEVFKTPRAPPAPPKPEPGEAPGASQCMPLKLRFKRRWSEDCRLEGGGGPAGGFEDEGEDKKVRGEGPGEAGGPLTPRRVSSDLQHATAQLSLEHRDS
Procedure, shortened: as §1

[12] = molecular target: T7, ETV3L (Homo sapiens, UniProt Q6ZN32 1-361); conditions: protein: recombinant; tags: N-terminal GST; dsDNA, one strand shown
T7 sequence: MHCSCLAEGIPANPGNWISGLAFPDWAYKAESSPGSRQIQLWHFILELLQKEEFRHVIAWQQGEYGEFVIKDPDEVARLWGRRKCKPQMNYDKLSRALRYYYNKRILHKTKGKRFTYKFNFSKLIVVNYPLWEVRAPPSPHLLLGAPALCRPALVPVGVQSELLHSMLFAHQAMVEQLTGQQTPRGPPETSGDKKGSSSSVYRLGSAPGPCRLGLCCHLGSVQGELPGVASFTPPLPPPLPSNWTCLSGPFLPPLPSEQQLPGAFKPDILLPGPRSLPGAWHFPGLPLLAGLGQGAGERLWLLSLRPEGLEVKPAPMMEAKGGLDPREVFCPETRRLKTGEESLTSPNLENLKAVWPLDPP
Procedure, shortened: as §1

[13] = molecular target: T8, ETS2 (Homo sapiens, UniProt P15036 1-469); conditions: protein: recombinant; tags: N-terminal GST; dsDNA, one strand shown
T8 sequence: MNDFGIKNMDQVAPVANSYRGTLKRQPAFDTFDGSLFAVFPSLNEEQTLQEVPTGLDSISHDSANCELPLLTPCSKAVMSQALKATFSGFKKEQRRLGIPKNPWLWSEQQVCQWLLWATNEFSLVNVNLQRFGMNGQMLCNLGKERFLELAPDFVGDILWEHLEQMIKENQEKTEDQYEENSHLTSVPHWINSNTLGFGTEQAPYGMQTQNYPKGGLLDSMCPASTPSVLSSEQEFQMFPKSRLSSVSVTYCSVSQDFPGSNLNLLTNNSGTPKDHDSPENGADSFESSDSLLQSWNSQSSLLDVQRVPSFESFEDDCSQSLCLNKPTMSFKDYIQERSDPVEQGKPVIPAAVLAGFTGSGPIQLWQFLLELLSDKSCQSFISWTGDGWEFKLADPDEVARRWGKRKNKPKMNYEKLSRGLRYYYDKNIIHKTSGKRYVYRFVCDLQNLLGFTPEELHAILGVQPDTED
Procedure, shortened: as §1

[14] = molecular target: T9, SPDEF (Homo sapiens, UniProt O95238 1-335); conditions: protein: recombinant; tags: N-terminal GST; dsDNA, one strand shown
T9 sequence: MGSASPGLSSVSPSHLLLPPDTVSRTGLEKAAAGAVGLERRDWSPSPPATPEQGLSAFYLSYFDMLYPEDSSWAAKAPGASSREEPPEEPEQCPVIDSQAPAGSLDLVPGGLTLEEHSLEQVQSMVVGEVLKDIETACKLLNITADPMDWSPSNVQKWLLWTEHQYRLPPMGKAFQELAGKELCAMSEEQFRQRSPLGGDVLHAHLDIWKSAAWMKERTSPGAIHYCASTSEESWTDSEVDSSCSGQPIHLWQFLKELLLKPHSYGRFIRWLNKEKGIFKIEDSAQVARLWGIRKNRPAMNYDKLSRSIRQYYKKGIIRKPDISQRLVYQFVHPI
Procedure, shortened: as §1

[15] = molecular target: T10, ETV7 (Homo sapiens, UniProt Q9Y603 1-341); conditions: protein: recombinant; tags: N-terminal GST; dsDNA, one strand shown
T10 sequence: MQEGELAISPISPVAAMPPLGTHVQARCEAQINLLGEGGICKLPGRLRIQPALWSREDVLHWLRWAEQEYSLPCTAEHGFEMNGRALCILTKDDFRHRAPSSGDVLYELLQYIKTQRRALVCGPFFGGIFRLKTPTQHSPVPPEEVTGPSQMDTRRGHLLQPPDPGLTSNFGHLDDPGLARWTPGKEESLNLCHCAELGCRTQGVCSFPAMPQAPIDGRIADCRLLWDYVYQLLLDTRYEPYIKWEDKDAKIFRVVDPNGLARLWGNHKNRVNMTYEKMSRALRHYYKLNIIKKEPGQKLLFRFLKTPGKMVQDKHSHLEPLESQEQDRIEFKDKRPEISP
Procedure, shortened: as §1

[16] = molecular target: T11, ELF5 (Homo sapiens, UniProt Q9UKW6-2 1-255); conditions: protein: recombinant; tags: N-terminal GST; dsDNA, one strand shown
T11 sequence: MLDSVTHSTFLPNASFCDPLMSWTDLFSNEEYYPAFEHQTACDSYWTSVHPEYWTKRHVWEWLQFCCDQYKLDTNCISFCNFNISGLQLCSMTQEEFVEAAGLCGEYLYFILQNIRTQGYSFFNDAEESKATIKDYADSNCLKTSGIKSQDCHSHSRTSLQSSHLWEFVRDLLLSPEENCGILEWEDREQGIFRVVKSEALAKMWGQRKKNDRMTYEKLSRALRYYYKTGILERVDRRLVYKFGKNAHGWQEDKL
Procedure, shortened: as §1

[17] = molecular target: T12, ETV3 (Homo sapiens, UniProt P41162-2 1-143); conditions: protein: recombinant; tags: N-terminal GST; dsDNA, one strand shown
T12 sequence: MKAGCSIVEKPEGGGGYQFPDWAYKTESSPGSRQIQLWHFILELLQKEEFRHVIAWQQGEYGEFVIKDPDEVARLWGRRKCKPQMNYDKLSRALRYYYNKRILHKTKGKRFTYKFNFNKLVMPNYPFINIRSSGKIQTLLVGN
Procedure, shortened: as §1

[18] = molecular target: ETV6 (Homo sapiens, UniProt P41212 1-452); conditions: protein: recombinant; tags: N-terminal GST; dsDNA, one strand shown
Procedure, shortened: as §1

Chain of ETV5 (P41161 whole entry): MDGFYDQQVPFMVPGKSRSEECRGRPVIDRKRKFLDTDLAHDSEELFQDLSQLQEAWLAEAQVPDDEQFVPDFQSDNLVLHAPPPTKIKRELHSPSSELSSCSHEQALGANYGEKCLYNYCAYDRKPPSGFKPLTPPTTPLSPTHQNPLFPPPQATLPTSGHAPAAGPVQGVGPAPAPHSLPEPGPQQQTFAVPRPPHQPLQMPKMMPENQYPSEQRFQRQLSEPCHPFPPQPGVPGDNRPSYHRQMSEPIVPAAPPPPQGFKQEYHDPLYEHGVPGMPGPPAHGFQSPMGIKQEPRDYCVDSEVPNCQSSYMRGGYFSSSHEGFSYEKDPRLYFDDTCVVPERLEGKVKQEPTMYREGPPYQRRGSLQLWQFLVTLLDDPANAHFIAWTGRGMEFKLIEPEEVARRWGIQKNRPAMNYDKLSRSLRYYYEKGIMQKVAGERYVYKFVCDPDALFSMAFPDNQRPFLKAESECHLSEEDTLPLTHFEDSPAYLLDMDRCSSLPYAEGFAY
Chain of ETV1 (P50549 whole entry): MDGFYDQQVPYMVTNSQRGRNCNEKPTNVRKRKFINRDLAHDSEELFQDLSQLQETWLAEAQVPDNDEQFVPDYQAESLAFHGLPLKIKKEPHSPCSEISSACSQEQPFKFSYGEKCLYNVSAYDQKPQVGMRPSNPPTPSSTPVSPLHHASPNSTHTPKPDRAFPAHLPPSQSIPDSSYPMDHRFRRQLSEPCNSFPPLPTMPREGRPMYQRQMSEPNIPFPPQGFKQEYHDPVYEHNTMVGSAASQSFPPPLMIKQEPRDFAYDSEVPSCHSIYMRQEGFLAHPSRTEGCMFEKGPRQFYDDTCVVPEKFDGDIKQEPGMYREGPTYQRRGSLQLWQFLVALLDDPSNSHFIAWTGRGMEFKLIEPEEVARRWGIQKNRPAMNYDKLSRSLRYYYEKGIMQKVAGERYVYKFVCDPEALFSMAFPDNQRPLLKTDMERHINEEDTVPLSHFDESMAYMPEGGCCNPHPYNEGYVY
Chain of ETV6 (P41212 whole entry): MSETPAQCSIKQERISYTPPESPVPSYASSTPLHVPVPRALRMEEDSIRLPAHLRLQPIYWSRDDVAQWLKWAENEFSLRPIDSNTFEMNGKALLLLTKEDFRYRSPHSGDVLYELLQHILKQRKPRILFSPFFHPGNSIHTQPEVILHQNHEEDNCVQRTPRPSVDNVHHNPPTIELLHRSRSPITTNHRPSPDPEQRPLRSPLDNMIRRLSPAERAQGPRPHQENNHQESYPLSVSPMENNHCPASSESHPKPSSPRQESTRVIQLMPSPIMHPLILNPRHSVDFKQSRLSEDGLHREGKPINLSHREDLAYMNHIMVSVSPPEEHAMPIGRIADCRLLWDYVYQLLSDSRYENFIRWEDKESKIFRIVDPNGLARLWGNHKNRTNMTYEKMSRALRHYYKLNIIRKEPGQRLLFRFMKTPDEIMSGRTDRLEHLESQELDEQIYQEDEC
Chain of CRX (O43186 whole entry): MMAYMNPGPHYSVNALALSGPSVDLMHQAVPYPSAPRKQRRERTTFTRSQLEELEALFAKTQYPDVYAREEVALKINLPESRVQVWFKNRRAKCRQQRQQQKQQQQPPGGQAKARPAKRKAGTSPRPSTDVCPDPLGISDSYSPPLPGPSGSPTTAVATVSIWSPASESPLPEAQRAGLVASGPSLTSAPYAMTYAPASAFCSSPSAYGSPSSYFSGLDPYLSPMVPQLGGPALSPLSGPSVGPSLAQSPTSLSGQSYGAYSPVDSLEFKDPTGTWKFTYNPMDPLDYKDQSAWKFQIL
Chain of ELF4 (Q99607 whole entry): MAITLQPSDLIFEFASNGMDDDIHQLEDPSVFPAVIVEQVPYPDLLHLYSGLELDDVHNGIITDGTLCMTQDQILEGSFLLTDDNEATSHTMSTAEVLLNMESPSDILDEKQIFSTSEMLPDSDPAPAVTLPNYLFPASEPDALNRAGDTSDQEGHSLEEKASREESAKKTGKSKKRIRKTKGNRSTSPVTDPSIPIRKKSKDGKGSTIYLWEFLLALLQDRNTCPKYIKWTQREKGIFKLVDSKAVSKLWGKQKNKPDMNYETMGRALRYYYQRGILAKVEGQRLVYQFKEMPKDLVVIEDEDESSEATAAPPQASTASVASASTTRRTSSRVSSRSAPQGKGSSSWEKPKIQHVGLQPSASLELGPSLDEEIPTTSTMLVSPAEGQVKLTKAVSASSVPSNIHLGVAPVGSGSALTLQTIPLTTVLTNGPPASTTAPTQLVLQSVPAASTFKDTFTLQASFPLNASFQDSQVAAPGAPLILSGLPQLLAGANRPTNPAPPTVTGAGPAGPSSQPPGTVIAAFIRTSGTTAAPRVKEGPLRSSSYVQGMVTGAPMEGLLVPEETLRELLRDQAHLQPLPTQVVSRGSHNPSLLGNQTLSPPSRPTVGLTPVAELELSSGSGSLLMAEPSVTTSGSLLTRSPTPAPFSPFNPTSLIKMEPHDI
Chain of HSF1 (Q00613 whole entry): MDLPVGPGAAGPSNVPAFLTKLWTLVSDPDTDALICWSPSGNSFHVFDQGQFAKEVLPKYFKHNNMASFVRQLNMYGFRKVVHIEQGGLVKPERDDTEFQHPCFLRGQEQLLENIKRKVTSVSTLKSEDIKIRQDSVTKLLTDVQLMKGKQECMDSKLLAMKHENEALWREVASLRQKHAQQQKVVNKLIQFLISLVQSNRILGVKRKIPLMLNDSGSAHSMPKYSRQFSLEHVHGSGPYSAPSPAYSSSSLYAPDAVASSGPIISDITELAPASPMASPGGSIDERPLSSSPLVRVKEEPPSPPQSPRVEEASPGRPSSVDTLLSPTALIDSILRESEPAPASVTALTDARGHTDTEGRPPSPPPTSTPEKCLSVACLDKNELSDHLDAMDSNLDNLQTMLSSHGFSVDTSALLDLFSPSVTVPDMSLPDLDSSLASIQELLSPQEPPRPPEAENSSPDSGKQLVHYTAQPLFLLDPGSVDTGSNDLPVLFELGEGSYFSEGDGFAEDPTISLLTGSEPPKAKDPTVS

TACTGC was tested, and the binding signal [1] was 1.24 fold enrichment (6-mer frequency, TF over GST control), the binding signal [2] was 1.32 fold enrichment (6-mer frequency, TF over GST control) and the binding signal [3] was 1.1 fold enrichment (6-mer frequency, TF over GST control). For the same sequence, the binding signal [4] was 1.29 fold enrichment (6-mer frequency, TF over GST control), the binding signal [5] was 1.22 fold enrichment (6-mer frequency, TF over GST control) and the binding signal [6] was 1.17 fold enrichment (6-mer frequency, TF over GST control). For the same sequence, the binding signal [7] was 1.09 fold enrichment (6-mer frequency, TF over GST control), the binding signal [8] was 1.34 fold enrichment (6-mer frequency, TF over GST control) and the binding signal [9] was 1.17 fold enrichment (6-mer frequency, TF over GST control). The binding signal [10] was 1.08 fold enrichment (6-mer frequency, TF over GST control), the binding signal [11] was 1.14 fold enrichment (6-mer frequency, TF over GST control) and the binding signal [12] was 1.17 fold enrichment (6-mer frequency, TF over GST control). For the same sequence, the binding signal [13] was 1.2 fold enrichment (6-mer frequency, TF over GST control), the binding signal [14] was 1.26 fold enrichment (6-mer frequency, TF over GST control) and the binding signal [15] was 1.2 fold enrichment (6-mer frequency, TF over GST control). The binding signal [16] was 1.17 fold enrichment (6-mer frequency, TF over GST control), the binding signal [17] was 1.31 fold enrichment (6-mer frequency, TF over GST control) and the binding signal [18] was 1.26 fold enrichment (6-mer frequency, TF over GST control).

From paper PMC7862700, “An all-to-all approach to the identification of sequence-specific readers for epigenetic DNA modifications on cytosine”
